Compound activity as filed in PubChem.
M1 ag: M1 muscarinic receptor agonism. 3% of 64,000 active. B-score at 10 µM. CHO-M1 cells, Fluo-4 calcium fluorescence, agonist mode; active compounds read high;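 active = fluorescence rise, raw or as B-score row- and column-corrected plate score, outside the 99.7% band of its plate's samples, either direction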
M1 antag: M1 muscarinic receptor (rat) antagonism; P08482; CHO-M1 cells, Fluo-4 calcium, ACh EC80 antagonist mode; active compounds read low; B-score at 10 µM; 3.4% of 64,000 active;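 active = calcium fluorescence response, raw or row-and-column corrected B-score, differing from the plate sample mean either way at a set confidence level, mostly lower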
Hsp90 inh: displaces geldanamycin probe from tumor Hsp90; P07900; NCI-N417 lysate Hsp90, Cy3B-geldanamycin FP displacement; inhibition, % at 30 µM; 0.35% of 64,000 active; AID 429;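 active = inhibition above 50%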;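 also: 0% = tracer plus lysate wells and 100% = tracer alone without lysate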
MMP13 inh: MMP13 (human) collagenase inhibition | 0.07% of 65,000 active | MMP-13 fTHP FRET cleavage, Mca fluorescence | P45452 | inhibition, % at 4 µM;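 active = inhibition above the mean of compound-free control plate wells plus 3 SD, cut at about 14% in these data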;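 also: 0% = DMSO wells and 100% = wells with reference MMP-13 inhibitor after basal subtraction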
Cdc25B block: human M-phase inducer phosphatase 2 inhibition; inhibition, %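 (compounds tested at 10 µM final in the well)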; 0.1% of 65,000 active; recombinant Cdc25B, OMFP fluorescence Ex485/Em525; in the data active = inhibition above about 50%
Target sequence (P30305 whole entry, looked up): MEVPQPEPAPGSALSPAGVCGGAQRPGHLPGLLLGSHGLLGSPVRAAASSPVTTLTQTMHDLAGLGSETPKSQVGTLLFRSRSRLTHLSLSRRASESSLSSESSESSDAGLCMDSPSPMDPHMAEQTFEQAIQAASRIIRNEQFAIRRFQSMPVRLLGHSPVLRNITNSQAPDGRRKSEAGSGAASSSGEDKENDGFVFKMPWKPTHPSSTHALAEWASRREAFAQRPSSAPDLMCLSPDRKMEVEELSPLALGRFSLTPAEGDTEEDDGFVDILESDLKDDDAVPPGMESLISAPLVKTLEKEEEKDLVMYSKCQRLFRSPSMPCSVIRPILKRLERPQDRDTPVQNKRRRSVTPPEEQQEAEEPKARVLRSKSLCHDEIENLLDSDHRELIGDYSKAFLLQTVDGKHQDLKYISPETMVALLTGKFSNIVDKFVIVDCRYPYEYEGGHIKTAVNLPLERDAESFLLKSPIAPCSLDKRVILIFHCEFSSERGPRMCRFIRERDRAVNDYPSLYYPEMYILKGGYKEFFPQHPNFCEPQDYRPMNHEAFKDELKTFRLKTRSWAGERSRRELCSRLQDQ
MKP-1 inh: blocks human MKP-1 phosphatase activity | 0.15% of 65,000 active | recombinant MKP-1, OMFP hydrolysis fluorescence | inhibition, %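 (compounds tested at a single concentration somewhere between 10 and 100 µM)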 | AID 374 | P28562;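 active = inhibition above about 50%, limit read from the data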;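 also: 0% = DMSO max control wells and 100% = wells with enzyme stopped by NaOH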
M1 antag confirm: M1 muscarinic receptor (rat) antagonism, confirmed; calcium response (max-min fluorescence) at 10 µM; CHO-M1 cells, Fluo-4 calcium, ACh EC80 antagonism; active compounds read low; 43% of 1,700 active; shares compounds with M1 antag;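 active = calcium response below the same-plate mean of wells given acetylcholine alone at its 80%-effect dose, minus 3 SD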;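 also: raw fluorescence intensity difference in arbitrary instrument units and not normalized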
mGluR4 antag: mGluR4 (human) activity, M1 antagonist secondary assay; fluorescence response (max-min) at 10 µM; CHO-mGluR4 calcium flux, Fluo-4 fluorescence, glutamate EC80; active compounds read low; AID 678; 0.9% of 1,700 active; shares compounds with M1 antag;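 active = fluorescence response below the plate's average for near-maximal glutamate wells, less 3 SD of those wells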;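 also: raw unnormalized fluorescence span taken in the window right after glutamate addition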
Numbers without * were called inactive; x = no result given. Hits are enriched below; roughly 6.1% of the tested compounds scored in any of these assays.

SMILES	M1 ag	M1 antag	Hsp90 inh	MMP13 inh	Cdc25B block	MKP-1 inh	M1 antag confirm	mGluR4 antag
C=CCNc1nc2c(c(=O)[nH]c(=O)n2C)n1CCCCC	1.14	0.231	-2.9	-1.7	-22.2	1.2	x	x
CCS(=O)(=O)c1nc2ccccc2n1CC(=O)N1CCOCC1	-0.86	-2.67*	-1.9	0.3	-2.6	4.9	689	213
CCC1(C)Cc2ccccc2-c2nc3n(c(=O)c21)CCCCC3 (configuration not stated)	-1.37	-3.99*	x	6.9	-12.7	5.9	420*	215
CCn1c(=N)n(CC(=O)c2ccco2)c2ccccc21	-0.0879	-4.02*	-1.4	2.0	13.9	-2.2	471	223
O=C1c2cccnc2C(=O)N1CO	-0.778	-2.42*	-2.7	4.6	-3.7	1.2	581	216
O=C(Cn1cnc2ccccc21)OCC(=O)N1CCc2ccccc2C1	-1.22	-1.75*	1.6	-0.6	3.8	6.3	598	221
CC(C)CCNC(=O)C1CCN(C(=O)N(C)C)CC1	0.199	-0.0393	-0.6	-1.4	-6.2	-2.5	x	x
CCSc1sccc1C1C(C#N)=C(N)N(c2cccnc2)C2=C1C(=O)CC(C)(C)C2 (configuration not stated)	0.00521	-5.07*	-3.0	1.8	-10.7	17.9	622	199
Cc1cc(C)cc(N2CC(c3nc4ccccc4n3C)CC2=O)c1 (configuration not stated)	0.192	0.0276	-0.6	0.4	-0.2	12.4	x	x
CCN1CCCC1CNC(=O)Cn1cccc1C(=O)c1ccccc1 (configuration not stated)	-0.373	-1.36	0.3	-0.3	3.0	-5.8	x	x
COc1cccc(OCC(O)CN2CCC(Cc3ccccc3)CC2)c1 (configuration not stated)	-1.01	-2.19*	0.2	4.7	-12.5	-5.2	347*	219
Cc1onc(-c2c(Cl)cccc2Cl)c1C(=O)Nc1ccc2c(c1)OCO2	-0.00968	-2.41	14.3	-3.0	-12.5	1.7	x	x
CCOC(=O)N1CCN(C(=O)CCN2C(=O)COc3ccc(C)cc32)CC1	0.553	0.39	-1.5	5.1	-7.2	1.3	x	x
CCN(CC)CCOC(=O)C1(c2ccc(OC)c(OC)c2)CCCC1	0.536	-10.8*	0.0	0.0	-9.5	-17.3	165*	195
COc1ccccc1N1CCN(CC(=O)Nc2cc(F)ccc2C)CC1	-1.1	-0.48	-3.5	0.5	-17.0	13.3	x	x
CCc1nc(C)c(-c2ccccc2)c(=O)[nH]1	-0.34	0.123	-3.0	1.0	-9.6	7.5	x	x
COCCn1c(SCC(=O)NCCc2ccccc2)nnc1-c1ccco1	0.134	0.0267	-2.5	2.1	-1.0	8.2	x	x
O=C(CSc1ncn[nH]1)N1CCN(c2nnc(-c3ccccc3)c3ccccc23)CC1	0.003	-2.9*	-1.4	-7.4	-11.9	7.7	497*	208
CN1CCN(C2=Nc3ccccc3Oc3ccc(Cl)cc32)CC1	0.265	-12.8*	2.9	-4.9	3.7	-15.4	14.9*	267
CCNS(=O)(=O)c1ccc(NC(=O)Cc2ccc(F)cc2)cc1	0.0564	-5.5*	-5.5	-1.2	-7.6	-7.2	561*	197
CC(C)CC(c1nnnn1C(C)(C)C)N1CCN(C2CCCC2)CC1 (configuration not stated)	0.168	-4.38*	-2.5	-1.0	-17.9	-16.5	477	212
CCCC1=C(C(=O)OCC)C(c2ccc(F)cc2)n2ncnc2N1 (configuration not stated)	-0.23	-0.105	0.2	1.8	-18.9	12.2	x	x
COc1ccc(OC)c(C(c2nnnn2CCC(C)C)N2CCN(C(=O)c3ccco3)CC2)c1 (configuration not stated)	x	x	-1.2	-3.2	-20.4	19.3	x	x
O=C(c1ccco1)N1CCN(c2ncnc3c2[nH]c2ccc(Br)cc23)CC1	1.03	-1.56	-3.5	-10.1	-3.4	8.0	x	x
COCCn1c(SCc2cccnc2)nnc1-c1ccco1	0.000219	-3.03*	-2.0	-1.6	-2.3	22.9	664	234
SMILES	M1 ag	M1 antag	Hsp90 inh	MMP13 inh	Cdc25B block	MKP-1 inh	M1 antag confirm	mGluR4 antag
Cc1noc(C)c1S(=O)(=O)Nc1ccc(C(=O)N2CCN(c3ccc(Cl)cc3)CC2)cc1	2.91	-2.43*	3.7	1.2	15.3	42.5	487	233
CCC(=O)c1ccc(OCC(O)CN(C)C2CCCCC2)cc1 (configuration not stated)	0.53	-5.47*	-5.4	4.6	-11.7	5.5	480*	235
CCOc1ccc(CCNC(=O)C2CC(=O)N(C3CCCC3)C2)cc1OCC (configuration not stated)	-0.801	0.493	-1.2	0.7	-7.7	23.5	x	x
CC(O)CNC(=O)C1CCN(Cc2ccc(OCc3ccccc3)cc2)CC1 (configuration not stated)	-0.389	-4.77*	-3.5	0.7	-6.5	-1.0	572	232
Cc1ccc2oc(=O)c3cnn(CC(=O)N(CCCN4CCOCC4)Cc4ccco4)c3c2c1	0.913	-0.607	-2.7	0.0	-14.6	9.6	x	x
O=S(=O)(Nc1ccc(Cl)c(C(F)(F)F)c1)c1cnc[nH]1	-0.928	0.552	2.5	-0.2	7.4	-2.8	x	x
COc1ccc(C2C(C(=O)c3sc(C)nc3C)=C(O)C(=O)N2CCN(C)C)cc1 (configuration not stated)	-0.0711	-10.9*	-0.4	-8.3	1.1	-5.6	663	242
Cc1nc2nc[nH]n2c(=O)c1CCC(C)C	-0.568	-1.4	-0.7	0.9	0.1	-8.2	x	x
COc1cccc2c(=O)c(C/C=C(/C)Cl)c(C)[nH]c12	0.069	0.581	-4.5	-50.4	-6.1	-4.0	x	x
CS(=O)(=O)N1CCN(C(=O)C2c3ccccc3Oc3ccccc32)CC1	-0.279	-2.21*	-3.3	1.3	-17.4	6.4	365*	200
CN(CC(O)COc1ccc(OCC(O)CN(C)C2CCCCC2)cc1)C1CCCCC1 (configuration not stated)	-0.912	-0.643	-2.7	-10.3	11.9	1.7	x	x
COCCCNCCOc1cc(C(C)C)ccc1C	-0.139	-2.27*	-0.3	3.4	-5.4	-16.8	554	237
CC(=O)Nc1nc(C(=O)Nc2c(C)n[nH]c2C)cs1	0.627	-2.87*	-0.3	-0.9	0.7	10.2	575	203
CCCCS(=O)(=O)Nc1cc(OC)cc2cccnc12	x	x	1.0	x	x	x	x	x
CC(=O)Nc1ccc(S(=O)(=O)N2CCN(C34CC5CC(CC(C5)C3)C4)CC2)cc1	-0.694	-3.06*	-2.2	0.9	19.5	0.2	550	223
O=C(CCNC(=O)c1ccc(Br)o1)NCc1ccccn1	0.0742	-7.67*	-2.2	-3.7	-15.6	5.5	648	144*
CCOc1ccc(NS(=O)(=O)c2ccc3[nH]cc(C(=O)NCC4CCCO4)c(=O)c3c2)cc1 (configuration not stated)	0.841	-0.744	-0.1	2.1	14.4	10.3	x	x
Cc1ccc(N2C(=O)CSC23C(=O)Nc2ccccc23)cc1 (configuration not stated)	1.55	-3.19*	-3.3	-2.0	-0.2	5.9	428	217
